Laboratory results published in PubChem BioAssay AID434926 (Sanford-Burnham Center for Chemical Genomics, 2010).
This is one part of the list. A number with no mark means an inactive call. Active and inactive are the calls of the source.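 How the source made its calls: active means at least twofold enzyme activation in any of six single-dose repeats, which the averaged readout prints as negative percent; inactive means the rest.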

target: Intestinal-type alkaline phosphatase (Homo sapiens) (UniProt P09923); test: human IAP activators, confirmation, biochemical, luminescence, single concentration, uHTS hits (AID 434926); conditions: purified IAP, CDP-Star luminescence, 30 min; at 8.3 µM; hits give low values
Sequence (P09923 whole entry, looked up): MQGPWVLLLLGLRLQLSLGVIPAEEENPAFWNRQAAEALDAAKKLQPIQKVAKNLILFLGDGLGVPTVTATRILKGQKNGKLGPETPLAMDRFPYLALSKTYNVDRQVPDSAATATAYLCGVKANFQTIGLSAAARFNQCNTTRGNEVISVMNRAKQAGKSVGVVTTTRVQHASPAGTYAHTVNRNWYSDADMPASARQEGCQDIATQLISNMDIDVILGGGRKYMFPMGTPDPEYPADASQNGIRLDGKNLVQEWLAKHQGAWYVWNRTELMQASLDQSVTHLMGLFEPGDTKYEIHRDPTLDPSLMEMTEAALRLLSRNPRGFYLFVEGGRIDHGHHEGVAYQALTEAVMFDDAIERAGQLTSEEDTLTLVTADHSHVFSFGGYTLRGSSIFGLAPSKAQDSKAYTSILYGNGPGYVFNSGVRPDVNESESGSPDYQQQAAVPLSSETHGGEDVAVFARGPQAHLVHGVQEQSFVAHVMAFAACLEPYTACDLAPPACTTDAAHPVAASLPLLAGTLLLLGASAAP

Question: `COc1c(O)cc2oc(-c3ccc(O)c(O)c3)cc(=O)c2c1O` was tested. Which activation (%Activity, negative = activation) did it give?
Answer: -36.9%

Question: How did the activation (%Activity, negative = activation) turn out when `COc1ccc(C(=O)NNc2cc(C)nc(NNC(=O)c3ccc(OC)cc3)n2)cc1` was run?
Answer: -9.79%

Question: For `CC(C)(C)OC(=O)NCCCCCNC(=O)c1[nH]cnc1C(=O)Nc1nccs1`, which activation (%Activity, negative = activation) is on record?
Answer: -6.96%

Question: For `CCCOCC(O)CC(CC)C(=O)NNC(=S)Nc1ccccc1` (stereo not given), which activation (%Activity, negative = activation) is on record?
Answer: -138% (active)

Question: Which activation (%Activity, negative = activation) does the source give for `Cc1cc(C(=O)NC2CC(C)(C)Cc3c2cnn3-c2ccccc2)n[nH]1` (stereo not given) here?
Answer: 62.1%

Question: With `COc1cc(NC(=O)NCC2CCN(Cc3ccc(C)cc3)CC2)cc(OC)c1OC` as the compound, how does the activation (%Activity, negative = activation) read?
Answer: -1.35%

Question: For `Cc1cc(C)cc(NC(=O)NC2CCN(CC(=O)Nc3cccc(Cl)c3C)CC2)c1`, which activation (%Activity, negative = activation) is on record?
Answer: 1.71%

Question: `CCC(C)C(=O)Nc1ccccc1N1CCN(c2ccc(F)cc2)CC1` (stereo not given) was tested. Which activation (%Activity, negative = activation) did it give?
Answer: 13.6%

Question: For `CN1/C(=c2/s/c(=C3/C(=O)N(c4ccccc4)NC3=Nc3ccccc3)n(C)c2=O)C(C)(C)c2ccccc21`, which activation (%Activity, negative = activation) is on record?
Answer: -2.61%

Question: With `COc1ccc(CN2CCC(n3nccc3NC(=O)CCCc3ccccc3)CC2)cc1C` as the compound, how does the activation (%Activity, negative = activation) read?
Answer: -127% (active)

Question: How did the activation (%Activity, negative = activation) turn out when `C#CCOCCOCCOCCNc1nc(N2CCN(C(=O)CCCCCCCCCCNC(=O)[C@H]([C@@H](C)CC)n3cc(CCCCN=C(N)N)nn3)CC2)nc(N2CCN(C(=O)CCCCCCCCCCNC(=O)[C@H](CO)n3cc(CCCSC)nn3)CC2)n1` was run?
Answer: 38.5%

Question: How did the activation (%Activity, negative = activation) turn out when `O=C(Nc1cccc(-c2cccc(Cl)c2)c1)C1CCN(C2CCC2)CC1` was run?
Answer: -7.84%

Question: `CCOC(=O)c1cn[nH]c1NC(=S)Nc1ccccc1` was tested. Which activation (%Activity, negative = activation) did it give?
Answer: -69.2%

Question: With `CC(=O)c1ccc(NC(=O)C2CCCN2S(=O)(=O)c2cccs2)cc1` (stereo not given) as the compound, how does the activation (%Activity, negative = activation) read?
Answer: -85.1% (active)

Question: With `Cc1c(C=O)c2ccccn2c1C(=O)c1ccncc1` as the compound, how does the activation (%Activity, negative = activation) read?
Answer: 5.63%

Question: For `CCN1/C(=C\c2ccc3ccccc3[n+]2CC)Sc2cc(C)ccc21`, which activation (%Activity, negative = activation) is on record?
Answer: 32.7%

Question: `O=C(Nc1ccon1)c1nc[nH]c1C(=O)NCc1ccccc1` was tested. Which activation (%Activity, negative = activation) did it give?
Answer: 88.5%

Question: How did the activation (%Activity, negative = activation) turn out when `CC(C)Oc1ccc(CCC(=O)NNC(=S)NCc2ccccc2)cc1` was run?
Answer: 46.5%

Question: Which activation (%Activity, negative = activation) does the source give for `OC1CN=C2Sc3ccccc3N2C1` (stereo not given) here?
Answer: -100% (active)

Question: `O=c1c(/C=N/O)coc2ccc(Cl)cc12` was tested. Which activation (%Activity, negative = activation) did it give?
Answer: -11.6%

Question: For `CCC(C(=O)Nc1ccc(C(C)C)cc1)c1ccccc1` (stereo not given), which activation (%Activity, negative = activation) is on record?
Answer: -30.6%

Question: For `NC(=O)COc1ccc(NC(=O)c2ccccc2-c2ccccc2)cc1`, which activation (%Activity, negative = activation) is on record?
Answer: 9.49%

Question: Which activation (%Activity, negative = activation) does the source give for `COc1ccc2c(c1OC)C(=O)N(c1ncn[nH]1)C2` here?
Answer: 12.6%

Question: How did the activation (%Activity, negative = activation) turn out when `Oc1cccc(/C=N/Nc2ccc(Cl)nn2)c1O` was run?
Answer: 1.16%

Question: For `O=C(NNC(=S)Nc1ccccc1)c1cccc(S(=O)(=O)N2CCOCC2)c1`, which activation (%Activity, negative = activation) is on record?
Answer: -70.7%
